Compounds with a hit are over-represented: about 3.4% of the library has one in this group of screens.
pPAFAH FP inh – inhibitors of human plasma PAF acetylhydrolase (pPAFAH); Q13093; inhibition, % at 3.39 µM; 330,000 tested, 1.5% active; recombinant pPAFAH, FP-rhodamine probe fluorescence polarization;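 active = inhibition above the mean inhibition across the screen plus 3 SD, cut at about 25% in these data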;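 note: inhibitors block binding of the rhodamine activity-based probe so polarization drops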
Target sequence (Q13093 whole entry, looked up): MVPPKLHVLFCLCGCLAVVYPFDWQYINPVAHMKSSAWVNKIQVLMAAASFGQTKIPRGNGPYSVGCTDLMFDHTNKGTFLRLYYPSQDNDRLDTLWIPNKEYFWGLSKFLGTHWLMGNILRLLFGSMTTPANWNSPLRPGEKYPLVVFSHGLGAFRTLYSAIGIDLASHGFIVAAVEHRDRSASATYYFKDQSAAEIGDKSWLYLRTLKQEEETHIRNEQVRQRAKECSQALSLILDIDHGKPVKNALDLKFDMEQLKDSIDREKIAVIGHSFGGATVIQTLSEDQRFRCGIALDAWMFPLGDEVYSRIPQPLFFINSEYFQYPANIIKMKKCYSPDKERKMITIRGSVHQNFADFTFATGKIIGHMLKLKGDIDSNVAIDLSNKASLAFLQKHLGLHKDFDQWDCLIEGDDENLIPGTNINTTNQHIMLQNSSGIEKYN
PAFAH2 FP inh – PAFAH2 (human) inhibition; Q99487; inhibition, % at 3.39 µM; recombinant PAFAH2, FP-rhodamine activity probe, fluorescence polarization; 340,000 tested, 0.99% active; AID 492956;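 active = inhibition above the mean over all tested compounds plus 3 SD, cut at about 30% in these data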;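 note: inhibitors block probe labeling of enzyme so polarization drops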
PP1 inh – counter-screen for PP5 inhibitors: inhibitors of human PP1-alpha. purified PP1alpha, OMFP fluorescence. inhibition, % at 6.7 µM. 320,000 tested, 0.9% active. AID 2235;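 active = inhibition above the mean inhibition of all tested compounds plus 3 SD, computed separately for each screening campaign, cut at about 15% in these data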
PAFAH1B3 FP inh – PAFAH1B3 (human) inhibition; recombinant PAFAH1B3, FP-rhodamine probe, fluorescence polarization; inhibition, % at 3.39 µM; 340,000 tested, 0.28% active; AID 492972;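 active = inhibition above the screen-wide average of all tested compounds plus 3 SD, cut at about 25% in these data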
PAFAH1B2 FP inh – inhibitors of human PAFAH1B2; recombinant PAFAH1B2, FP-rhodamine activity probe, fluorescence polarization; inhibition, % at 3.39 µM; 340,000 tested, 1.2% active;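 active = inhibition above the mean of all tested compounds plus 3 SD, cut at about 24% in these data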
Target sequence (P68402 whole entry, looked up): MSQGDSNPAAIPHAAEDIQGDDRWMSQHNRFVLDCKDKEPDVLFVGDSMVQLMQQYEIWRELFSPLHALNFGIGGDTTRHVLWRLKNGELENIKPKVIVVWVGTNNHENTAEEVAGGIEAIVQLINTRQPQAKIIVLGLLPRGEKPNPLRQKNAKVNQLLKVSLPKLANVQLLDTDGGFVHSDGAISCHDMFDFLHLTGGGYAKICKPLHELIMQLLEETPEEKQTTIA
PP5 inh – inhibitors of human protein phosphatase 5 (PP5); P53041; purified PP5c, OMFP substrate fluorescence; inhibition, % at 6.7 µM; 320,000 tested, 0.18% active; AID 1987;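 active = inhibition above the campaign's mean inhibition across all tested compounds plus 3 SD, cut at about 9.5% in these data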
Each line names hits and unclear results; the compound was inactive in the other large screens; ! = not confirmed by another sample.

N#Cc1c(-c2ccccc2)nc(SCC(=O)N(c2ccccc2)c2ccccc2)[nH]c1=O	PAFAH1B2 FP inh 38.9
COc1cccc(N2C(=O)c3cccnc3C2O)c1 (stereo not drawn)	none (no result: pPAFAH FP inh, PP1 inh, PP5 inh)
COc1cc2c(cc1OC)CN(CC(=O)Nc1ccccc1C(=O)NC1CC1)CC2	none
O=C1c2c(O)ccc(O)c2C(=O)c2c(NCCNCCO)ccc(NCCNCCO)c21	PP1 inh 21.0
O=C(NC(Cc1ccccc1)C(=O)O)OCC1c2ccccc2-c2ccccc21 (stereo not drawn)	PAFAH1B2 FP inh 27.0
NS(=O)(=O)c1ccc(NC(=O)C2(c3ccccc3)CCCC2)cc1	PAFAH1B2 FP inh 27.4
Cc1ccc(O)c(C=Nc2cc(C)ccc2O)c1	none
Cc1nc(C)c(NC(=O)N2CCc3ccccc32)cc1NC(=O)N1CCc2ccccc21	none
COc1ccc(N2CCN(c3ncnc4scc(-c5ccccc5)c34)CC2)cc1	pPAFAH FP inh 32
CC12CC3CC(C)(C1)CC(C(=O)N1CCN(C(=O)c4ccco4)CC1)(C3)C2	PAFAH1B2 FP inh 35.5
COc1ccc(NS(=O)(=O)c2ccc(NC(=O)Cc3cccs3)cc2)cc1	pPAFAH FP inh 25.6
CC1CCN(Cc2c(C(=O)N/N=C/c3cccc(C(F)(F)F)c3)nnn2-c2nonc2N)CC1	PP1 inh 16
Cc1cc(C)c(OCCn2ccnc2)c(C)c1	none (no result: pPAFAH FP inh, PP1 inh, PP5 inh)
COC(=O)CN=Cc1c(O)n(-c2ccc(Cl)cn2)c(=O)c2ccccc12	none
C/C(N)=C(/C#N)C(=O)COC(=O)CCSc1ccccc1	PAFAH1B2 FP inh 26.5!
CC(SC1CCCC1)C(=O)Nc1ccnn1C(C)C (stereo not drawn)	none
O=C1CC(SCc2nc3ccccc3[nH]2)C(=O)N1c1ccc(F)c(Cl)c1 (stereo not drawn)	PAFAH1B2 FP inh 28.8
COc1ccc(N2CCN(CCCNC(=O)CCC(=O)N3CCOc4ccc(Cl)cc43)CC2)cc1	none
CCOc1ccccc1NS(=O)(=O)c1ccc(-n2cccn2)cc1	none
Cc1ccc(C2(C)NC(=O)N(CC(=O)c3ccc(Cl)s3)C2=O)cc1 (stereo not drawn)	none
CNS(=O)(=O)c1cnccc1N1CCN(C)CC1	none
O=C(N/N=C/c1ccc2cccc(OCc3ccccc3)c2n1)c1ccc(Br)cc1	PP1 inh 17
O=C(COC(=O)c1cccc(Cl)c1Cl)NCc1cccs1	pPAFAH FP inh 33.4, PAFAH2 FP inh 32.6
Cc1ccc(S(=O)(=O)NC(C)CCc2ccccc2)cc1 (stereo not drawn)	PAFAH1B2 FP inh 35.5
COCCN=c1scc(-c2ccccc2)n1/N=C/c1c[nH]c2ccccc12	none
O=C(NCC(=O)N(c1ccccc1)C(C(=O)NC1CCCC1)c1cccnc1)c1ccco1 (stereo not drawn)	none
CC(C)C(=O)NC(c1cccc([N+](=O)[O-])c1)c1ccc2cccnc2c1O (stereo not drawn)	PP1 inh 17.0
Cc1ccc[n+](CC(=O)Nc2ccc(Cl)c([N+](=O)[O-])c2)c1	none
Cc1ccc(SCC(=O)OCC(=O)NCCc2ccccc2)cc1C	pPAFAH FP inh 29.6
CN1C(=O)/C(=C/c2ccc(-c3ccccc3[N+](=O)[O-])o2)SC1=Nc1ccc(Cl)c(C(=O)O)c1	pPAFAH FP inh 29.4, PAFAH2 FP inh 31.2
COc1ccc(Br)cc1C1Nc2cccc3cccc(c23)N1	none
Cc1ccc(Nc2cnn(C34CC5CC(CC(CC(=O)O)(C5)C3)C4)c(=O)c2Cl)cc1C	none
c1cncc(N=c2scc(-c3cccc4ccccc34)n2CCCn2ccnc2)c1	PP1 inh 15.8
O=C(CCN1C(=O)/C(=C\C=C\c2ccccc2)SC1=S)Nc1ccccc1C(=O)O	pPAFAH FP inh 29.8
O=c1[nH]c(C2CCN(S(=O)(=O)c3ccccc3C(F)(F)F)CC2)nc2c1nnn2Cc1cccc(F)c1	PP1 inh 15.6
Cc1ccc(CN(C)C(=O)c2cc(COc3ccc(F)cc3Cl)on2)o1	none
Clc1ccc(OCc2nc(-c3ccncc3)no2)cc1	PAFAH1B2 FP inh 26.9
CCc1ccc(-c2nc(SCC(=O)N(CCOC)c3c(N)n(Cc4ccccc4)c(=O)[nH]c3=O)n[nH]2)cc1	none
CCN(CC)S(=O)(=O)c1ccc(NC(=O)COC(=O)c2ccc(NC(=O)CC#N)cc2)cc1	pPAFAH FP inh 26.1
Cc1ccc2nc(-c3cccc(Br)c3)cc(C(=O)NC3CC3)c2c1	none
CC(=O)N1c2ccc(S(=O)(=O)N3CCCCC3)cc2CC1C (stereo not drawn)	none
C/C(=N/NS(=O)(=O)c1ccc(Cl)cc1)c1cccc(NC(=O)c2ccc(Cl)cc2Cl)c1	pPAFAH FP inh 25
Cc1ccc(SCC(=O)OCC(=O)NCCc2ccccc2)cc1	pPAFAH FP inh 27.7, PAFAH1B2 FP inh 49.9
O=C(CCc1nnc(CCc2ccccc2)o1)N1CCCCC1CCn1cccn1 (stereo not drawn)	none
COC(=O)c1sc(NC(=S)NNC(=O)c2c(Br)c(C)nn2C)c(C(=O)OC)c1C	PAFAH2 FP inh 30
O=C(c1cc[n+]([O-])cc1)N1CCCC(N2CCN(c3cccc(C(F)(F)F)c3)CC2)C1 (stereo not drawn)	none
CCOC(=O)c1cc(C#N)c(SCC(=O)c2cc(C#N)c(SC)nc2C)[nH]c1=O	none
O=C(CNC(=O)c1ccc(N2CCCC2=O)cc1)Nc1ccc(F)c(F)c1F	none (no result: PP1 inh, PP5 inh)
CC1CCC(Nc2nnnn2-c2ccccc2)CC1 (stereo not drawn)	none
CCOC(=O)c1c2c(n(Cc3ccccc3)c1C)C(=O)C(=O)c1ccccc1-2	PAFAH2 FP inh 51.9, PAFAH1B3 FP inh 78.6, PAFAH1B2 FP inh 30.4 (no result: pPAFAH FP inh, PP1 inh, PP5 inh)
CC(=O)Nc1ccc2nc(NS(=O)(=O)c3ccc(C)cc3)sc2c1	pPAFAH FP inh 26
Cc1cc(C)c(S(=O)(=O)c2ccccc2C)c(OCCN(C)C)n1	none
CCOC(=O)C1=C(O)C(=O)NC(c2ccccc2)=C(OCC)C1	none
N#CC(=C1C=CC(=NO)C(Cl)=C1)c1ccc(Cl)cc1	PAFAH1B2 FP inh 38 (no result: pPAFAH FP inh, PP1 inh, PP5 inh)
O=C(NCC1CCCCC1)c1cc2ccccc2cc1O	none
Cc1ccc(S(=O)(=O)Nc2cccc(Cl)c2)cc1NC(=O)C1CC1	pPAFAH FP inh 33.7 (no result: PP1 inh, PP5 inh)
Cc1ccc(Nc2c([N+](=O)[O-])c(=O)oc3ccccc23)cc1	none
Cc1cccc(/N=C/c2nc(-c3ccccc3Br)oc2O)n1	pPAFAH FP inh 31.8, PAFAH2 FP inh 65.8
O=C1CC(SCCc2nc3ccccc3[nH]2)C(=O)N1c1ccc(Cl)cc1 (stereo not drawn)	PAFAH1B2 FP inh 31.5
Clc1ccc(COc2cccc(CNCc3ccncc3)c2)cc1	PAFAH1B2 FP inh 33.0
COc1ccc(OCCCC(=O)OCC(=O)Nc2ccc(Cl)cn2)cc1	pPAFAH FP inh 26.4
